As usually defined, the inhibition is the change of the read-out against control, counted positive when it falls.

The values below come from PubChem BioAssay AID652257 (The Scripps Research Institute Molecular Screening Center, 2013).

SMILES strings stand for the structures. Hit rate of the full screen: of about 370,000 compounds, about 4,800 (1.3%) were called active. The list comes from a sample in which actives are over-represented; it also holds similar structures and randomly drawn compounds. Unmarked numbers belong to inactive results.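 Rule for the calls: active = inhibition above about 21% made by adding two undisclosed values (limit read from the data); inactive = the rest.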

For this experiment, the target named is Protein arginine N-methyltransferase 1 (Homo sapiens) (UniProt Q99873). Briefly: human PRMT1 activity-probe blockers – biochemical, fluorescence polarization, primary screen (AID 652257). The following applies: recombinant PRMT1, activity-based probe fluorescence polarization; at 2.79 µM; hits give high values. For orientation: In fluorescence polarisation assays a small probe gives low polarisation when free and higher when bound to something large.
Protein arginine N-methyltransferase 1 (Homo sapiens), sequence (Q99873 whole entry, looked up): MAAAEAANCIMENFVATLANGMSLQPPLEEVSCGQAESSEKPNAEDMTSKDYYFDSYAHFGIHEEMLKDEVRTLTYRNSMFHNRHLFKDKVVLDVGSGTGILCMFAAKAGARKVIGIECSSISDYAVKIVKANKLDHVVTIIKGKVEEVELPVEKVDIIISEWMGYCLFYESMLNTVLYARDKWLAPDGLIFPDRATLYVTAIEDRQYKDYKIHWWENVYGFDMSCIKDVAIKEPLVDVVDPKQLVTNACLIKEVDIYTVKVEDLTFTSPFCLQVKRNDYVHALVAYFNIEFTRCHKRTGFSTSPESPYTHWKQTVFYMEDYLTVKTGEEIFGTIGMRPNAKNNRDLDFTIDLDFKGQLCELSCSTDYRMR
In the case of `O=C1NC(=O)N(Cc2ccco2)C(=O)/C1=C\c1ccc(-c2ccc(F)cc2)o1`, the inhibition is 25% (active). As to `COc1ccc(CCn2c(O)c(C=NC3CC3)c(=O)[nH]c2=O)cc1OC`, the inhibition was 0.57%. Then `CC1CNCCN1c1ccc(Cl)cc1` (stereo unspecified), with -2.9%; and `COc1ccc2c(c1)[C@@]13CCCCC1[C@@H](C2)NCC3` (stereo partly specified), with 0.98%; and `CC(C)CN1CCN(Cc2ccccc2C(F)(F)F)CC1CCO` (stereo unspecified), with 0.64%. Then `c1ccc(N2Cc3ccccc3-n3nncc3C2)nc1`, with -1.49%. As to `Cc1cc(N2C(=O)C3CCCN3C2c2ccc(Cl)c(Cl)c2)no1` (stereo unspecified), the inhibition is 1.57%.

Regarding `COc1ccc2c(c1)NP(=S)(c1ccccc1)N2` (stereo unspecified), the inhibition is 14.7%.

Consider `Cc1ccc(-n2c(C)cc(/C=C3\C(=O)NC(=O)N(C)C3=O)c2C)cc1C`, for which the inhibition was 2.43%. Then `O=C(N/N=C/c1c(O)n(C2CC2)c(=S)[nH]c1=O)c1ccccc1`, with 3.82%; and `COP(=O)(OC)C(NC(=O)c1ccc(C)cc1)C(Cl)(Cl)Cl` (stereo unspecified), with 1.17%; and `O=C(O)COc1ccccc1/C=C1\C(=O)NC(=O)N(CCC2=CCCCC2)C1=O`, with 21.6% (active). Regarding `COc1cc(OC)cc(C(=O)NCCN2CCC3(CC2)C(=O)NCN3c2ccccc2)c1`, the inhibition is 1.49%.

For `Cc1ccccc1CCC[C@@H](CC1CCCCC1)CN(C)C(=O)Oc1ccccc1`, the inhibition was 0.94%. The result for `COc1ccc(N2C(=O)/C(=C/c3ccco3)C(=O)NC2=S)cc1` reads 41.9% (active); that for `COc1ccccc1NC(=O)N1C[C@@H]2C[C@@H](C1)c1cccc(=O)n1C2`, 1.82%. As for `O=C(COC(=O)Cc1ccccc1)Nc1ccc(F)cc1`, the inhibition was -1.27%.

With `O=C1N=c2ccccc2=C/C1=C\c1c(O)[nH]c(=S)[nH]c1=O`, the inhibition is 51.8% (active). With `COC(=O)C1=C(c2cc3ccccc3s2)C[C@@H]2CC[C@H]1N2C(=O)NCc1cccc2ccccc12`, the inhibition is -3.89%.

Consider `Cc1c(Oc2cc(NN3CCCCC3)c([N+](=O)[O-])cc2[N+](=O)[O-])cccc1[N+](=O)[O-]`, for which the inhibition is 0.33%. Take `CCOC(=O)C1(Cc2ccc(Cl)cc2)CCN(C(C)CCn2cccn2)CC1` (stereo unspecified): the inhibition was -1.84%.

Take `CC(=O)c1c(O)n(C2CCCCCC2)c(=O)[nH]c1=O`: the inhibition is 23.2% (active). The result for `Cc1cc(N2CCNC[C@@H]2C)ccc1N1CC[C@H](O)C1` reads 49.5% (active). Then `COP(=O)(NS(=O)(=O)c1ccccc1)OC`, with -6.51%; and `ClC(Cl)(Cl)c1ccccc1`, with -1.08%; and `CN1CCC(N(C)Cc2cccnc2)CC1`, with 11.7%.
